Laboratory results: PubChem BioAssay (NCI)
Values joined by “and” are separate entries in the source; they are usually repeats but may differ in a detail not shown here. Identical values can stand only once. About 83,000 compounds went through this panel and 20% of them were active in at least one assay; those are over-represented in the sample as a whole.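 Interpretation: 100, growth as untreated; towards 0, rising growth inhibition; 0, no net growth; 0 to -100, cell death. Compounds scoring below 10 were considered active.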 Active and inactive are the calls of the source.

How the values were obtained:
Assay in all cases: NCI-60 one-dose screen, 48 h (100 = growth as untreated, 0 = no growth, -100 = all killed)
Details in all cases: 10 µM unless noted
EKVX NSCLC = system: EKVX NSCLC
SN12C renal = system: SN12C renal
UO-31 renal = system: UO-31 renal
ACHN renal = system: ACHN renal
CAKI-1 renal = system: CAKI-1 renal
CCRF-CEM leukemia = system: CCRF-CEM leukemia
MOLT-4 leukemia = system: MOLT-4 leukemia
TK-10 renal = system: TK-10 renal
A498 renal = system: A498 renal

Measured: growth

O=[N+]([O-])c1ccc2c(c1)Cc1ccccc1-2
inactive: EKVX NSCLC 61.1% | SN12C renal 101% | UO-31 renal 82.9% | ACHN renal 94.2% | CAKI-1 renal 99% | CCRF-CEM leukemia 91.4% | MOLT-4 leukemia 86.2%

CCSc1nc2ccccc2o1
inactive: EKVX NSCLC 104% | SN12C renal 88.9% | UO-31 renal 79.4% | TK-10 renal 102% | ACHN renal 99% | CAKI-1 renal 87.9% | A498 renal 83.6% | CCRF-CEM leukemia 97.5% | MOLT-4 leukemia 100%

CCC(C)(O)Cc1ccc(Cl)cc1 (stereo unspecified)
inactive: EKVX NSCLC 111% | SN12C renal 103% | UO-31 renal 94.2% | TK-10 renal 97.6% | ACHN renal 111% | CAKI-1 renal 101% | A498 renal 89.5% | CCRF-CEM leukemia 105% | MOLT-4 leukemia 98.4%

O=C(Cc1nc2cc(Cl)c(Cl)cc2nc1CC(=O)c1cccnc1)c1cccnc1
inactive: EKVX NSCLC 54% | SN12C renal 75% | TK-10 renal 141% | ACHN renal 60.9% | CAKI-1 renal 72.5% | A498 renal 133% | CCRF-CEM leukemia 31.4% | MOLT-4 leukemia 38.8%

O=C(C[P+](c1ccccc1)(c1ccccc1)c1ccccc1)c1ccccc1
inactive: EKVX NSCLC 88.5% | SN12C renal 87.9% | UO-31 renal 71.8% | TK-10 renal 94.4% | ACHN renal 94.3% | CAKI-1 renal 84.5% | A498 renal 79.8% | CCRF-CEM leukemia 90.5% | MOLT-4 leukemia 92.3%

CCOc1ccc(C(CN2CCOCC2)C(C)=O)cc1OC (stereo unspecified)
inactive: EKVX NSCLC 96.2% | SN12C renal 86.6% | UO-31 renal 75.4% | TK-10 renal 49.8% | ACHN renal 79.6% | A498 renal 92.2% | CCRF-CEM leukemia 52.7% | MOLT-4 leukemia 87.2%
active: CAKI-1 renal -89.9%

CCOC(=O)c1c(C)[nH]c2ccc(O)cc12
inactive: EKVX NSCLC 98.3% | SN12C renal 98.9% | UO-31 renal 72.3% | TK-10 renal 128% | ACHN renal 110% | CAKI-1 renal 97.8% | CCRF-CEM leukemia 77.5% | MOLT-4 leukemia 105%

NNc1cccc([N+](=O)[O-])c1
inactive: EKVX NSCLC 79.9% | SN12C renal 102% | UO-31 renal 83.1% | TK-10 renal 98% | CAKI-1 renal 56% | A498 renal 83% | CCRF-CEM leukemia 38.1% | MOLT-4 leukemia 25.3%

CC(C)(C)c1ccc(O)c(-c2ccccc2)c1
inactive: EKVX NSCLC 103% | SN12C renal 109% | UO-31 renal 110% | TK-10 renal 99.5% | CAKI-1 renal 86.7% | A498 renal 121% | CCRF-CEM leukemia 97.1%
active: MOLT-4 leukemia -54.2%

CC(=O)OC1CC2CCC1(C)C2(C)C (stereo unspecified)
inactive: EKVX NSCLC 102% | SN12C renal 98.6% | UO-31 renal 87.3% | TK-10 renal 106% | ACHN renal 96.7% | CAKI-1 renal 92.6% | A498 renal 108% | MOLT-4 leukemia 112%

CCCOC(=O)c1nc(N(CC2CCCCC2)C(=O)NC)sc1/N=C/c1ccccc1
inactive: SN12C renal 15% | UO-31 renal 23.9% | TK-10 renal 52.5% | ACHN renal 17.4% | CAKI-1 renal 31.7%
active: EKVX NSCLC 9.94% | MOLT-4 leukemia 3.07%

CC(=O)N1CC(=O)NC1=S
inactive: EKVX NSCLC 94% | SN12C renal 100% | UO-31 renal 86.1% | TK-10 renal 102% | ACHN renal 103% | CAKI-1 renal 93% | CCRF-CEM leukemia 105% | MOLT-4 leukemia 104%

Nc1cc(-c2ccccc2)ccc1O
inactive: EKVX NSCLC 96.4% | SN12C renal 104% | UO-31 renal 93.4% | TK-10 renal 127% | ACHN renal 104% | A498 renal 93% | CCRF-CEM leukemia 37.2% | MOLT-4 leukemia 25.1%

CCCN(CCC)C(=O)c1ccc(C)cc1
inactive: EKVX NSCLC 89.2% | SN12C renal 97.9% | UO-31 renal 94.1% | TK-10 renal 99.6% | ACHN renal 102% | CAKI-1 renal 99.2% | A498 renal 27% | CCRF-CEM leukemia 85.7% | MOLT-4 leukemia 101%

Oc1ccc(Nc2ccc3ccccc3c2)cc1
inactive: EKVX NSCLC 79% | SN12C renal 64.8% | UO-31 renal 10.6% | TK-10 renal 45.3% | ACHN renal 18.5% | CCRF-CEM leukemia 49% | MOLT-4 leukemia 46.8%
active: CAKI-1 renal 8.98%

O=C(O)c1ccc2c(c1)C(=O)c1ccccc1C2=O
inactive: EKVX NSCLC 102% | SN12C renal 94.6% | UO-31 renal 87% | TK-10 renal 105% | ACHN renal 103% | CAKI-1 renal 96.4% | A498 renal 71.8% | CCRF-CEM leukemia 108% | MOLT-4 leukemia 94.4%

O=Nc1ccc2ccccc2c1O
active: TK-10 renal 9.55%
inactive: EKVX NSCLC 64.1% | SN12C renal 42.4% | UO-31 renal 79.8% | ACHN renal 69.1% | CAKI-1 renal 78.1% | A498 renal 95.3% | CCRF-CEM leukemia 64.5% | MOLT-4 leukemia 91.2%

Cc1ccc2c(c1)sc(-c1ccc(N(C)C)cc1)[n+]2C
inactive: UO-31 renal 65.1% | TK-10 renal 14.8% | ACHN renal 63.6% | CAKI-1 renal 72.3%
active: EKVX NSCLC 6.29% | SN12C renal 3.59% | A498 renal -6.25% | MOLT-4 leukemia -42.4%

CN(C)CCN(C)CC(C)(C)C(=O)/C=C/c1ccc(Cl)c(Cl)c1
active: EKVX NSCLC -82.4% [100 µM] | SN12C renal -96.2% [100 µM] | UO-31 renal -100% [100 µM] | TK-10 renal -97.7% [100 µM] | ACHN renal -100% [100 µM] | CAKI-1 renal -100% [100 µM] | A498 renal -96% [100 µM] | CCRF-CEM leukemia -0.943% [100 µM] | MOLT-4 leukemia -23.3% [100 µM]

CC1C(c2ccccc2)OCCN1C(=S)Nc1ccc(S(=O)(=O)N2CCCCC2)cc1 (stereo unspecified)
inactive: EKVX NSCLC 92.1% | SN12C renal 96.1% | UO-31 renal 94.5% | TK-10 renal 116% | CAKI-1 renal 36.4% | CCRF-CEM leukemia 81% | MOLT-4 leukemia 99.5%

O=S(=O)(O)c1cnccn1
inactive: EKVX NSCLC 97.4% | SN12C renal 103% | UO-31 renal 93.4% | TK-10 renal 94% | ACHN renal 104% | CAKI-1 renal 92.3% | A498 renal 118% | CCRF-CEM leukemia 112% | MOLT-4 leukemia 101%

Oc1ccc2ccccc2c1N=Nc1ccccn1
inactive: EKVX NSCLC 22.2% | SN12C renal 35.4% | UO-31 renal 33.1% | ACHN renal 11.9% | CAKI-1 renal 11.7% | A498 renal 79.9% | MOLT-4 leukemia 11.4%
active: TK-10 renal 6%

Cc1ccc(NC(=S)C#N)cc1Cl
active: TK-10 renal 7.58% [100 µM] and -53.9% [100 µM]

O=C(CCc1ccccc1)ON1C(=S)NC(c2ccccc2)(c2ccccc2)C1=S
active: TK-10 renal -6.92% [100 µM] and -21.7% [100 µM]

Cc1ccc(N2C(=O)C=CC2=O)cc1
inactive: SN12C renal 93.7% | UO-31 renal 90% | TK-10 renal 99.5% | ACHN renal 68.1% | CAKI-1 renal 86.1% | CCRF-CEM leukemia 13.7%

O=[N+]([O-])c1ccc(C2N(Cc3ccc(Cl)cc3)CCN2Cc2ccc(Cl)cc2)cc1
inactive: SN12C renal 90.7% | UO-31 renal 48.5% | TK-10 renal 80.5% | ACHN renal 81.6% | CAKI-1 renal 72.7% | A498 renal 88.4% | CCRF-CEM leukemia 83.5% | MOLT-4 leukemia 80.3%

CCOc1ccc(NC(=O)/C(=N\N)C(C(=O)OC)c2nc3ccc(Cl)cc3[nH]c2=O)cc1 (stereo unspecified)
inactive: TK-10 renal 128% [100 µM] and 85.6% [100 µM]

COc1ccc(C(Cn2ccnc2)Sc2ccc(Cl)c(Cl)c2)cc1 (stereo unspecified)
inactive: SN12C renal 88.6% | UO-31 renal 45.2% | TK-10 renal 96.7% | ACHN renal 83.4% | CAKI-1 renal 62.3% | A498 renal 67.8% | CCRF-CEM leukemia 79.3% | MOLT-4 leukemia 64.1%

CN(C)c1ccc(/C=C/c2nccc3ccccc23)cc1
inactive: SN12C renal 75.6% | UO-31 renal 58.4% | TK-10 renal 88.2% | ACHN renal 87.1% | CAKI-1 renal 73.6% | MOLT-4 leukemia 99.9%

CC(O)C(O)C(O)C(O)C(O)C(=O)NNc1ccccc1 (stereo unspecified)
inactive: SN12C renal 90.5% | UO-31 renal 70.6% | TK-10 renal 110% | ACHN renal 67% | CAKI-1 renal 77.1% | A498 renal 69.7% | CCRF-CEM leukemia 59.6% | MOLT-4 leukemia 101%
